Screen size: about 340,000 compounds; about 12,000 (3.5%) were called active. Not shown: some 18% with an inconclusive outcome. Only a selection was taken, and actives are over-represented in it overall. Unmarked numbers belong to inactive results. Calls come from the whole dose curve; as a rule, active = well fitted inhibition curve with a large enough effect; inconclusive = small, poorly fitted or top-dose-only effect, or another doubt; inactive = no such curve, though single readings can be large or run the other way.
Assay: qHTS Assay for Inhibitors of Hepatitis C Virus (HCV)
Details: Huh7.5.1 HCVcc-Cre infection, luciferase reporter, 44 h; series mostly up to 41.8 µM; activity change, negative = inhibition: at the top concentration
Outline: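 Whole-lifecycle infectious HCVcc-Cre system; cells 1,000/well, compound then virus (~0.5 moi) added 4 h after plating, 44 h culture. Luciferase read 15 sec following 15 min substrate incubation, room temp.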
% is set by controls: 0 for no effect and ±100 for the full control effect; potency is the fitted concentration of half-maximal effect.

SMILES	Potency	activity change, negative = inhibition [%]
O=C(CSc1nnc(Nc2ccccc2F)s1)NC1CCCC1	–	-7.98
O=C(COC(=O)Cc1ccccc1F)NCCc1ccccc1	–	-2.44
CCCCn1c(N)c(N(CCOC)C(=O)c2cccc(S(=O)(=O)N3CCCCC3)c2)c(=O)[nH]c1=O	–	9.94
O=S(=O)(NC1CC1)c1ccc2c3c(cccc13)CC2	–	-28
Cc1ccc(C(=O)NCCN2CCOCC2)cc1C	–	19.4
CC[C@]1(C(=O)OC)[C@H]2C(=O)N(Cc3ccccc3)C(=O)[C@H]2[C@H]2CN=C(SCc3ccccc3)N21	–	-13.1
Cc1cc(C)c(C)c(S(=O)(=O)Nc2cccnc2)c1C	–	3.82
Cc1ccc(-c2nc3c(cnn3-c3ccccc3)c(=O)o2)cc1	–	18.5
Cn1cccc1C(=O)OCC(=O)NCCc1ccccc1	–	14
Cn1c(N)c(C(=O)COC(=O)/C=C/c2cccc(C(F)(F)F)c2)c(=O)n(C)c1=O	–	5.92
COc1ccc(CCNC(=O)C(=O)NCC2OCCN2S(=O)(=O)c2ccc(OC)c(C)c2)cc1 (centres undefined)	15.8 µM (active)	–
COc1ccc(CNC(=O)COC(=O)c2sccc2C)cc1OC	–	-7.13
Cc1csc(NC(=O)c2ccc(C)s2)n1	–	1.16
COc1cc(C(=O)Nn2c(CC(C)C)nc3ccccc3c2=O)cc(OC)c1OC	–	-5.06
N#Cc1ccc(C(=O)OCC(=O)NC(=O)NC2CCCCC2)cc1	–	13.3
Oc1ccc(Br)cc1/C=N/Nc1ccccn1	3.55 µM (active)	–
Cc1cccc(NC(=O)CN2CCN(CC(=O)NCC3(N4CCCCC4)CCCCC3)CC2)c1C	–	6.26
COc1ccc(-c2nc(N)ncc2-c2ccc(Cl)cc2)c(O)c1	–	-24.2
CN(C)S(=O)(=O)c1cccc(NC(=O)COC(=O)/C=C/c2cccs2)c1	–	7.42
CCC(=O)c1ccc(OCC(=O)Nc2ccc(N3CCCCC3)cc2)cc1	11.2 µM (active)	–
Cn1c(CN2CCOCC2)nc2cc(NC(=O)c3ccc(Cl)cc3)ccc21	2.82 µM (active)	–
Cc1cc(NC(=O)C(C)N2C(=O)c3ccccc3S2(=O)=O)no1 (centres undefined)	–	2.31
COC(=O)C1=C(C)NC(=S)NC1c1ccc(OCC(=O)N2CC(C)OC(C)C2)c(OC)c1 (centres undefined)	–	10.3
Cc1c(NC(=O)C(C)Oc2cccc(Cl)c2)c(=O)n(-c2ccccc2)n1C (centres undefined)	–	7.65
Clc1cccc(-c2nc(NCC3CCCO3)c3ccccc3n2)c1 (centres undefined)	–	-57.3

SMILES	Potency	activity change, negative = inhibition [%]
CN(C)S(=O)(=O)c1ccc(C(=O)NCC(C)(C)N2CCOCC2)cc1	–	14.9
CS(=O)(=O)N(CC(O)Cn1c2ccccc2c2ccccc21)c1cccc2ccccc12 (centres undefined)	11.2 µM (active)	–
COc1ccccc1N1CC(O)=C(c2nc3ccccc3s2)C1=N	11.2 µM (active)	–
Cc1cc(NC(=O)CSCC(=O)NC(C)c2ccccc2)no1 (centres undefined)	–	2.94
COc1ccccc1/C=C/C1=NC(=C\N(C)C)/C(=O)O1	11.2 µM (active)	–
CCN(CC(=O)Nc1ccccc1C(F)(F)F)C(=O)C1CCN(C(=O)Nc2ccccc2)CC1	–	1.26
COc1ccc(CCNc2ncnc3nc[nH]c23)cc1OC	11.2 µM (active)	–
CC[C@]12c3[nH]c4ccc(OC)cc4c3CCN1C(=O)C(CC(=O)NCc1ccco1)C[C@@H]2C(=O)N1CCN(C(=O)C2CC2)CC1 (some centres undefined)	–	36.7
CC(=O)N1CCCc2cc(S(=O)(=O)N3CCCC(C(=O)NCc4ccc(Cl)cc4)C3)ccc21 (centres undefined)	14.1 µM (active)	–
COc1ccc(Cl)cc1NC(=O)CN(C)C(=O)c1ccc2n[nH]nc2c1	–	-1.24
Cc1ccc(N(Cc2cc(=O)[nH]c3ccccc23)C(=O)CCl)cc1	11.2 µM (active)	–
COc1ccc(CCNC(=O)COC(=O)c2cc(=O)c3ccccc3o2)cc1	–	-17.9
O=C(COC(=O)c1ccc2ncsc2c1)Nc1ccc(Cl)cc1	–	7.39
O=C(NNC(=O)c1cc(-c2ccccc2Cl)nc2ccccc12)c1csc(N2CCOCC2)n1	–	-18.7
COc1cccc(N2CC(NC(=O)c3ccc4ccccc4c3)CC2=O)c1 (centres undefined)	–	15.5
COc1ccc(OC)c(NC(=O)COC(=O)Cc2ccsc2)c1	–	-5.62
O=c1oc2ccc(C#CC3(O)CCCCC3)cc2cc1-n1cc(-c2ccsc2)nn1	–	6.15
COc1ccc(CCNC(=O)COC(=O)C2CCCCC2)cc1	–	19.3
CC1Sc2ccc(C(=O)NCc3ccccc3Cl)cc2NC1=O (centres undefined)	–	14.3
O=C(COC(=O)c1cnccn1)Nc1ccc(Cl)cc1C(F)(F)F	–	4.23
CNC[C@H](CC1CCCCC1)NC[C@H](NCCC1CCCC1)[C@H](C)O	11.2 µM (active)	–
Cc1ccc(NC(=O)CSCC(=O)Nc2sccc2C#N)cc1	–	7.78
CSCCC(NS(=O)(=O)c1ccc(C)cc1)C(=O)N(C)CC(=O)Nc1ccccc1Br (centres undefined)	–	-5.06
Cc1c(NS(=O)(=O)c2cc(C(=O)NCCc3ccc(F)cc3)cc(Cl)c2Cl)c(=O)n(-c2ccccc2)n1C	–	14.6

From PubChem BioAssay AID651820 (National Center for Advancing Translational Sciences (NCATS), 2012)
